# Experimental data: PubChem BioAssay (NCI)
# Compounds without any hit were thinned out: in the full panel of roughly 83,000, 20% have a hit.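 Assay: single dose, 48 h. Readout: percent growth (0 = no net growth; negative = cell death). Active: <10.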 A number with no mark means an inactive call. Active and inactive are the calls of the source.
# Tested on: MDA-MB-435 melanoma
# Test: NCI-60 one-dose screen, 48 h (100 = growth as untreated, 0 = no growth, -100 = all killed)
# Details: 10 µM unless noted
row,Structure (SMILES),growth
1,CC1=C(C#N)C2=NNCC(c3ccccc3)=NN2C(c2ccccc2)=C1,106%
2,O=C(O)c1ccc(-c2ccc(/C=N/NC(=O)c3[nH]c4ccc(Br)cc4c3-c3ccccc3)s2)cc1,4.27% (active)
3,N#Cc1c(-c2ccc(Cl)cc2)nc2n[nH]c(-c3ccc(Cl)cc3)c2c1-c1cccs1,60.5%
4,COc1c(F)ccc(C(=O)Nc2ccc3nc(NC(=O)C4CCCN(S(=O)(=O)c5cccc(Br)c5)C4)sc3c2)c1F (stereo not drawn),90.7%
5,O=c1[nH]c2ccc(Cl)cc2cc1CSc1nccc(-c2ccc(Cl)cc2)n1,76.5%
6,O=C(O)c1cccc(-c2ccc(/C=N/NC(=O)c3[nH]c4ccc(Br)cc4c3-c3ccccc3)s2)c1,10.4%
7,O=c1[nH]c(=O)c2c(-c3cc4ccccc4oc3=O)ccnc2[nH]1,101%
8,N#Cc1c(-c2ccc(Br)cc2)nc2n[nH]c(-c3ccc(Br)cc3)c2c1-c1ccc(C(F)(F)F)cc1,3.09% (active)
9,COc1cccc(/C=C/c2nc3ccccc3c(=O)n2CC(=O)Nc2ccc(Cl)cc2)c1,95.4%
10,CSc1ccc(C(=O)Nc2ccc3nn(/C(C#N)=C/c4ccccn4)nc3c2)cc1,-44.9% (active)
11,O=C(/C=C/c1ccc(-c2ccccc2)cc1)c1nc2ccccc2n1Cc1ccc(Br)cc1,61.9%
12,COc1ccc2c(c1)c(/C=N/Nc1ccc3ccccc3n1)cn2C,11.2%
13,COc1c(F)ccc(C(=O)Nc2ccc3nc(NC(=O)C4CCCN(S(=O)(=O)c5ccc(Br)c(F)c5)C4)sc3c2)c1F (stereo not drawn),92.3%
14,N#Cc1c(-c2cccc(Cl)c2Cl)cc(-c2ccc3ccccc3c2)[nH]c1=O,94.9%
15,Nc1cc2ccccc2c(=O)n1NC(=O)c1ccc(I)cc1,100%
16,CCN(CC)c1ccnc(CNCCSC(c2ccccc2)(c2ccccc2)c2ccc(OC)cc2)c1,-63.8% (active)
17,N#Cc1c(-c2ccccc2Cl)cc(-c2c[nH]c3ccccc23)[nH]c1=O,23.6%
18,N#Cc1ccc(/C=N/NC(=O)c2[nH]c3ccc(Br)cc3c2-c2ccccc2)o1,-3.87% (active)
19,Cc1nc(Nc2ncc(C(=O)Nc3c(C)cccc3Cl)s2)cc(N2CCN(CCCNC(=O)COc3ccc(C4CCC(=O)NC4=O)cc3)CC2)n1 (stereo not drawn),81%

row,Structure (SMILES),growth
1,Cc1cc(=O)oc2cc(OCCCOc3ccc(/C=C/C(=O)Nc4ccccc4N)cc3)ccc12,38.3%
2,COc1c(F)ccc(C(=O)Nc2ccc3nc(NC(=O)C4CCCN(S(=O)(=O)c5ccc(C(F)(F)F)cc5)C4)sc3c2)c1F (stereo not drawn),94.2%
3,Cc1sc2c(c1C)C(c1ccc(Cl)cc1)=N[C@@H](CC(=O)NCCCCCNC(=O)COc1ccc(C3CCC(=O)NC3=O)cc1)c1nnc(C)n1-2 (stereo partly drawn),20.3%
4,COc1ccc(C(=O)/C=C/c2ccc(OCc3ccc(F)cc3)c(OC)c2)cc1OC,7.77% (active)
5,CCOC(=O)C1=C(N)N(c2ccccc2)C2=C(C(=O)CC(C)(C)C2)C1c1ccc(Cl)cc1Cl (stereo not drawn),29.5%
6,CCCCSc1nc(Nc2ccc(S(N)(=O)=O)cc2)c(C#N)c(-c2ccc(Cl)cc2)n1,56.2%
7,CC(C)CCNC(=O)N/C(N)=N/c1nc2ccccc2s1,44.2%
8,CN(C)c1nc(NCCNS(=O)(=O)c2ccc(C3=Nc4c(N)nc(N)nc4NC(c4ccc(F)cc4)C3)cc2)nc(Nc2ccc(F)cc2)n1 (stereo not drawn),31%
9,COc1ccc2cc([C@H](C)C(=O)N/N=C/c3ccc(Br)cc3)ccc2c1,103%
10,Cn1cc(-c2cc3nc(-c4cn(C)c5ncccc45)cc(N)n3n2)c2ccccc21,29.7%
11,COc1ccc(-c2cc(C(=O)NCc3ccccc3)nn2-c2ccc(S(C)(=O)=O)cc2)cc1OC,105%
12,COc1ccc(-c2ccc(SCC(=O)Nc3ccc(S(N)(=O)=O)cc3Br)nn2)cc1,108%
13,C#CCOc1cc(N(CC)CC)ccc1C(C(=O)NC(C)(C)C)N(C(=O)C1CCc2cc(F)ccc2O1)c1cc(C)cc(C)c1 (stereo not drawn),47.1%
14,N#Cc1c(-c2ccc(Br)cc2)nc2n[nH]c(-c3ccc(Br)cc3)c2c1-c1ccc(F)cc1,102%
15,CSc1ccc(NC(=O)c2ccc3nn(/C(C#N)=C/c4ccccn4)nc3c2)cc1,-70.8% (active)
16,C=C1CC[C@@H]2[C@]3(C)COC(c4cn(-c5ccccc5)nc4-c4cccc([N+](=O)[O-])c4)O[C@@H]3CC[C@@]2(C)[C@@H]1C/C=C1/C(=O)OC[C@H]1O (stereo partly drawn),-26.4% (active)
17,Cc1ccc(NC(=O)CN2CCN(c3ncnc4c3cnn4-c3ccccc3)CC2)cc1,94.2%
18,Cc1cc(C)cc(C(=O)Nc2cccc(-c3cn(-c4ccc(S(N)(=O)=O)cc4)nn3)c2)c1,85.9%
19,O=C(C1=CNC(=S)NC1c1ccc(O)cc1)c1cc2ccccc2oc1=O (stereo not drawn),105%
